# Sampled rows, rich in hits. Any-hit rate of the full collection: about 3.2%.
# Dyrk1A ADPGlo = blocks rat Dyrk1A kinase activity | Q63470 | ADP-Glo luminescence, NFATc1 peptide | inhibition, % at 12.5 µM | 310,000 compounds, 0.43% hits | AID 504441; in the data active means inhibition above about 50%;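 further: plate controls were vehicle with enzyme for no effect and no enzyme for full effect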
# esBAF inh = inhibitors of esBAF chromatin remodeling in mouse ES cells; Bmi1-luciferase knock-in reporter, 24 h; 100% = twice the neutral-well signal; reporter increase, % at 12.5 µM; 350,000 compounds, 2% hits; AID 602393; in the data active means activation above about 40%;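 further: 0% = median of the plate's neutral control wells and 100% = double that signal; a rise in the Bmi1 reporter signal indicates esBAF inhibition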
# Rtt109 HAT inh = blocks Candida albicans Rtt109/Vps75 acetyltransferase activity | Q5AAJ8 | purified Rtt109/Vps75, ThioGlo CoA-SH fluorescence, 4 h | inhibition, % at 34.9 µM | 330,000 compounds, 0.16% hits | AID 540336;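 active means inhibition of at least 50% in every replicate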
# Target sequence (Q5AAJ8 whole entry, looked up): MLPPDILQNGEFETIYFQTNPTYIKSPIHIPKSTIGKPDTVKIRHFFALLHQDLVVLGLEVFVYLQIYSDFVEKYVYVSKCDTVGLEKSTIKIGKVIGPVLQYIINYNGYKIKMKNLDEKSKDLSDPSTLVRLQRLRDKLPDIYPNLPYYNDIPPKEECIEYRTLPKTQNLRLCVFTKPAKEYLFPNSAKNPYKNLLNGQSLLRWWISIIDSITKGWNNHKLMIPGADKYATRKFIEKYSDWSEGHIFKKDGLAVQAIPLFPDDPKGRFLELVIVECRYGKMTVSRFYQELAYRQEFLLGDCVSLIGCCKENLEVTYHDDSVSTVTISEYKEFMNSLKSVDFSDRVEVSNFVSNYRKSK
# dFosB act = activators of mouse delta FosB homodimer; P13346; purified delta FosB, TAMRA-CDK5 oligo fluorescence polarization; percent of positive-control signal above neutral wells; activation, % at 25 µM; 340,000 compounds, 0.99% hits;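 active means mean activation above about 17%, with every replicate also reaching it, limit read from the data, passing the limit was not always enough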
# Target sequence (P13346 whole entry, looked up): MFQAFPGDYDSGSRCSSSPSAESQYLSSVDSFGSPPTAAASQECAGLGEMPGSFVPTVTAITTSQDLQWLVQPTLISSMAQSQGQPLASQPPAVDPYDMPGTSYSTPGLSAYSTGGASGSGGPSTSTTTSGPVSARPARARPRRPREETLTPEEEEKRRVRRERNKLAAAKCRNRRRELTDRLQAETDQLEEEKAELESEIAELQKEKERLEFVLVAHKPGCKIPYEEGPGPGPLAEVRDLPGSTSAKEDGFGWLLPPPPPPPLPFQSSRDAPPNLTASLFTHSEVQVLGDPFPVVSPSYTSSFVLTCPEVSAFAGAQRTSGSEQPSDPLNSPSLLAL
# CDK5 p35 inh = inhibitors of human CDK5/p35 kinase. inhibition, % at 10 µM. Q00535+Q15078. AID 488839. 330,000 compounds, 0.01% hits. Recombinant CDK5/p35, ADP-Glo luminescence, 60 min;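 active means highest replicate inhibition of at least 50% and at least 75% of replicates reaching 50%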;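 further: plate controls were DMSO neutral control for no effect and GW8510 at 10 µM for full effect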
# SMARCA2 activ = SMARCA2 function activation, primary screen | MG213 cells, MMTV-luciferase reporter, dexamethasone, overnight | activation, % at 9.1 µM | 370,000 compounds, 1% hits | AID 652017; in the data active means activation above about 7.8%;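 further: 0% = vehicle wells and 100% = reference activator wells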
# Active calls of the source: *; ? = inconclusive; · = not tested or not shown.
SMILES,Dyrk1A ADPGlo,esBAF inh,Rtt109 HAT inh,dFosB act,CDK5 p35 inh,SMARCA2 activ
Cc1ccccc1NC(=O)C(=O)c1cn(C)c2ccccc12,0.2,55.8*,6.9,1.0,-1.0,2.8
CCN(CC1CCCO1)C(=O)c1cc(COc2ccc(F)cc2F)on1 (centres undefined),-0.7,-3.2,-2.4,0.3,-0.7,-1.4
C[C@H](CO)N1C[C@H](C)[C@@H](CN(C)CC2CCCCC2)Oc2ccc(NC(=O)NC3CCCCC3)cc2C1=O,·,-12.5,·,·,·,·
CCOC(=O)c1cc2c(N)c(C(=O)c3cc(C#N)c(SC)nc3C)sc2nc1C,-0.1,-6.1,61.8*,-8.4,1.0,-0.3
C[C@@H]1CN([C@H](C)CO)C(=O)c2cc(NC(=O)Nc3cccc4ccccc34)ccc2O[C@@H](C)CCCCO[C@H]1CN(C)C(=O)c1ccccc1,·,6.7,·,·,·,·
Cc1noc(C(=O)Nc2ccc(F)cc2F)c1Cl,-1.2,19.4,1.5,2.2,0.5,5.7
COc1ccc(NC(=O)Nc2ccc3c(c2)C(=O)N([C@H](C)CO)C[C@H](C)[C@@H](CN(C)C(=O)NC(C)C)OCCCC[C@H](C)O3)cc1,·,-5.2,·,·,·,·
CC(C)Cc1nnc(NC(=O)CCC(=O)Nc2ccccc2)s1,-4.5,0.5,-1.8,-1.6,0.9,-2.3
CCOc1ccc(/C=N/n2cc(-c3ccccc3)[nH]c2=S)cc1,·,44.8*,3.0,-11.8,1.7,-2.3
CCCCc1nc2cc(C(=O)N3CCCC(OCCC)C3)ccc2o1 (centres undefined),0.1,63.8*,5.1,-7.0,0.4,0.4
C[C@@H]1CN([C@H](C)CO)C(=O)c2cc(C#CC3CC3)cnc2O[C@H]1CN(C)S(=O)(=O)c1cccc(F)c1,·,-0.5,·,·,·,·
O=C(O)c1ccc(N/N=C/C(Br)=C/c2ccccc2)cc1,7.7,74.3*,47.0,2.2,4.0,-0.4
C[C@@H]1CCCCO[C@H](CN(C)CC2CCCCC2)[C@H](C)CN([C@@H](C)CO)C(=O)c2cc(NS(=O)(=O)c3cccs3)ccc2O1,·,-1.3,·,·,·,·
CCOC(=O)c1sc(=NC(=O)c2cccc(Br)c2)n(C)c1C,-3.8,70.7*,-15.4,-4.0,0.1,0.4
O=C(CN1CCOCC1)N1CC[C@@H]2[C@H]1c1cc(-c3ccc(F)cc3)ccc1N[C@@H]2CO,·,-2.3,·,·,·,·
O=C(NCCc1ccccc1)C(=O)NCC1CCCN1S(=O)(=O)c1cccs1 (centres undefined),3.0,3.5,8.1,-4.1,-0.6,1.4
O=C(O)CN1C(=O)/C(=C/c2ccc(N3CCCCC3)o2)SC1=S,7.2,-8.2,4.6,85.5*,6.9,-3.9
O=C(NCC[C@H]1CC[C@H](NC(=O)C2CC2)[C@@H](CO)O1)Nc1ccc(C(F)(F)F)cc1,·,-1.5,·,·,·,·
N#Cc1ccccc1OCC(=O)NC1CCCCCC1,·,46.0*,·,·,·,-0.4
O=C(C[C@H]1C=C[C@@H](NC(=O)c2ccccn2)[C@@H](CO)O1)NCc1cc(F)cc(F)c1,·,-5.1,·,·,·,·
O=C(CSc1nnc(-c2cccnc2)o1)Nc1cccc(F)c1,-4.5,61.3*,2.5,2.3,1.3,1.4
CCOC(=O)N1CCN(C(=O)c2ccc3oc(CCc4ccccc4)nc3c2)CC1,·,22.0,·,·,·,-0.6
CC1(C)C2CCC1(C)C(OCC[N+](C)(C)CC(=O)OC1CCCCC1)C2 (centres undefined),3.0,-49.9,57.9*,-1.6,-0.1,-6.0
CCC(=O)N1[C@@H]2Cn3c(cccc3=O)[C@H]1[C@@H](C(=O)N1CCCCC1)[C@@H]2CO,·,2.9,·,·,·,·
CC(=O)c1c(C)[nH]c(C(=O)Nc2ccc(Cl)cc2)c1C,4.4,60.2*,-5.9,-26.4,-2.5,1.8
SMILES,Dyrk1A ADPGlo,esBAF inh,Rtt109 HAT inh,dFosB act,CDK5 p35 inh,SMARCA2 activ
CC(OC(=O)c1ccco1)C(=O)Nc1nc(-c2ccccc2)cs1 (centres undefined),2.5,47.9*,-3.3,-0.7,-0.5,-1.1
COc1cc(N=CC2=C(O)c3ccccc3C2=O)cc(OC)c1,-1.9,43.2*,-4.4,-6.0,-1.3,-2.5
CC(=O)c1nc2ccccc2n1S(=O)(=O)c1ccc(C)cc1,-0.8,9.2,-2.0,5.6,1.0,-3.1
O=C(C1CCCC1)N1C[C@H]2[C@@H](c3ccccc31)[C@@H](CO)N2C(=O)Cc1ccccn1,·,2.2,·,·,·,·
COc1ccccc1N1CCN(/N=C/c2ccc(Cl)c([N+](=O)[O-])c2)CC1,0.4,43.8*,4.3,-3.2,0.9,3.9
C[C@@H]1CN([C@H](C)CO)C(=O)c2cc(NC(=O)Nc3ccccc3)ccc2O[C@@H](C)CCCCO[C@@H]1CN(C)S(=O)(=O)c1cccs1,·,1.8,·,·,·,·
CCCCN(CC)CCNC(=O)c1cc2c(=O)n(C)c3ccccc3c2n1C,49.7,-6.0,8.0,-13.3,1.0,0.5
CC(C)CC(=O)Nc1ccc2oc(-c3ccncc3)nc2c1,8.9,66.6*,3.1,-14.3,0.2,4.5
COc1ccc(-c2nnc(SCC(=O)N3CCCC3)o2)cc1,-2.7,45.4*,-7.4,-0.7,0.9,5.5
Cc1ccnc(Nc2nc(-c3sc(C)nc3C)cs2)c1,17.5,43.0*,4.3,-16.7,4.5,-8.3
Fc1ccccc1-c1ccc(/C=N/Nc2nc3ccccc3[nH]2)o1,-33.1,·,-7.0,22.0*,1.9,4.2
Cc1noc(C)c1S(=O)(=O)Nc1ccc2c(c1)C(=O)N([C@@H](C)CO)C[C@@H](C)[C@@H](CN(C)S(=O)(=O)c1ccccc1)OCCCC[C@@H](C)O2,·,7.4,·,·,·,·
Cn1c(=O)c2cn3c(c2n(C)c1=O)C(c1ccccc1)CC(c1ccccc1)=N3 (centres undefined),-1.0,77.3*,6.7,-7.7,-2.1,-1.4
CCN1CCN(c2ccc(NC(=O)c3ccccc3F)cc2Cl)CC1,6.8,30.6,-2.2,-1.4,0.0,5.4
COc1ccc(C)c2sc(N(CCCN(C)C)C(=O)c3ccc(S(=O)(=O)N4CCc5ccccc5C4)cc3)nc12,4.9,-70.3,?,69.7*,-0.1,-8.8
O=C(CNc1ccccc1F)Nc1cccc2ccccc12,0.8,63.8*,-2.3,1.7,-0.1,-1.3
Cc1ccc(C(=O)Nc2cccc(C(F)(F)F)c2)cc1Nc1cnccn1,10.6,0.8,-2.7,-5.8,0.6,0.9
COc1cc(-c2ccc3c(=O)c4ccccc4sc3c2)cc(OC)c1OC,11.3,47.2*,14.7,-0.8,4.2,0.6
Cc1ccc2nc(C)/c(=N\O)c(C)nc2c1,3.5,54.9*,-3.0,4.5,-0.6,2.6
CCCCNc1ncnc2c1cnn2-c1ccccc1,8.6,31.9,4.8,2.0,1.0,0.5
O=C(Nc1ccccc1)Nc1ccc2snnc2c1,3.9,31.7,6.5,-22.3,0.5,1.6
C[C@H](CO)N1C[C@H](C)[C@H](CN(C)Cc2ccncc2)Oc2c(NC(=O)C3CCOCC3)cccc2C1=O,·,-8.0,·,·,·,·
Cc1noc(C)c1S(=O)(=O)Nc1ccc2c(c1)C(=O)N([C@H](C)CO)C[C@@H](C)[C@@H](CN(C)CC1CCCCC1)OCCCC[C@H](C)O2,·,2.2,·,·,·,·
O=C(NNc1ccccc1)C(=O)NNS(=O)(=O)c1ccc(CCCl)cc1,6.1,4.9,64.7*,-1.8,0.5,-5.6
Cc1cc(NC(=O)CN2C(=O)NC(CC(C)C)C2=O)ccc1Br (centres undefined),·,-0.9,-1.7,-10.0,1.7,7.5
COC(=O)c1ccccc1N/C=C/C(=O)c1ccc(Br)cc1,3.6,34.8,-16.3,-10.1,·,5.7
COc1cc(OC)cc(-c2c(C#Cc3ccsc3)c3cc(-c4cccc5[nH]ccc45)ccc3n2C)c1,3.5,1.5,-0.8,17.9*,0.4,1.8
